Inconclusive results are not listed. The source made the active and inactive calls. Unless noted, calls come from the whole dose curve; as a rule, active = well fitted curve in the direction sought with a large enough effect in the repeat runs; inconclusive = weak or mixed curves; inactive = no such curve, though single readings can be large; an effect the other way counts as inactive or inconclusive.
Key:
[1] = qHTS assay to identify small molecule antagonists of the thyroid receptor (TR) signaling pathway (AID 743065); note: series mostly up to about 70 µM; nearly all actives have a fitted effect of over 55% in size
Method in brief: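 GH3.TRE-Luc rat pituitary cells carrying two TR response elements driving luciferase were plated for 4 h, given compound plus 1 nM T3 (final), and incubated 23.5 h at 37 C. ONE-Glo luminescence measured reporter inhibition; CellTiter-Fluor fluorescence tracked cytotoxicity.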

[2] = system: thyroid hormone receptor (rat, GH3 cells); assay: qHTS assay to identify small molecule agonists of the thyroid receptor (TR) signaling pathway (AID 743066; calls by dose curve)
[3] = target: Estrogen receptor (Homo sapiens) (UniProt P03372); assay: qHTS assay to identify small molecule antagonists of the estrogen receptor alpha (ER-alpha) signaling pathway (AID 743069; active = well fitted curve in the direction sought with a large enough effect in the signal ratio in the repeat runs, not every such curve was filed as active; the % refers to the signal ratio)
Method in brief: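 Screening used a UAS-driven beta-lactamase reporter integrated into HEK293 cells expressing ER-alpha, stimulated with 17beta-estradiol alongside test compounds over 18 hr at 37C; signal came from LiveBLAzer B/G FRET fluorescence.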

[4] = qHTS assay to identify small molecule antagonists of the estrogen receptor alpha (ER-alpha) signaling pathway - cell viability counter screen (AID 743074; calls by dose curve; note: nearly all actives have a fitted effect of over 45% in size)
[5] = target: Estrogen receptor (Homo sapiens) (UniProt P03372); assay: qHTS assay to identify small molecule agonists of the estrogen receptor alpha (ER-alpha) signaling pathway (AID 743075; calls by dose curve)
[6] = target: Estrogen receptor (Homo sapiens) (UniProt P03372); assay: qHTS assay to identify small molecule agonists of the estrogen receptor alpha (ER-alpha) signaling pathway using the BG1 cell line (AID 743079); note: nearly all actives have a fitted effect of over 20% in size; note: potency is the fitted concentration of half-maximal effect
[7] = qHTS assay to identify small molecule antagonists of the estrogen receptor alpha (ER-alpha) signaling pathway using the BG1 cell line - cell viability counter screen (AID 743081);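 note: compound given together with 17beta-estradiol as the ER stimulus; series mostly up to about 70 µM; nearly all actives have a fitted effect of over 45% in size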
Aromatase (Homo sapiens) = Aromatase (Homo sapiens) (UniProt P11511); assay: qHTS assay to identify aromatase inhibitors (AID 743083); note: series mostly up to about 70 µM; nearly all actives have a fitted effect of over 55% in size
[8] = qHTS assay to identify aromatase inhibitors - cell viability counter screen (AID 743084);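 note: cells stimulated with testosterone during compound exposure; nearly all actives have a fitted effect of over 55% in size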
[9] = target: Aryl hydrocarbon receptor (Homo sapiens) (UniProt P35869); assay: qHTS assay to identify small molecule that activate the aryl hydrocarbon receptor (AhR) signaling pathway (AID 743085);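 note: HG2L7.5c1 human HepG2 liver cells with stably integrated DRE-driven firefly reporter; series mostly up to about 70 µM; nearly all actives have a fitted effect of over 15% in size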
Method in brief: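 Luminescence (ONE-Glo) from a dioxin-responsive-element luciferase reporter in HG2L7.5c1 HepG2 cells after 24 hr compound exposure at 37C; viability measured by CellTiter-Fluor fluorescence beforehand.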

[10] = qHTS assay to identify small molecule that activate the aryl hydrocarbon receptor (AhR) signaling pathway - cell viability counter screen (AID 743086);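 note: HepG2 liver cells carrying the AhR DRE luciferase reporter; series mostly up to about 70 µM; nearly all actives have a fitted effect of over 45% in size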
Method in brief: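 HepG2-AhR-luc (HG2L7.5c1) cells, 4000/well, were preincubated 5 h at 37C, exposed to compound in qHTS format for 24 hr at 37C, then given CellTiter-Fluor for 30 min; viability was read as fluorescence in the reporter wells.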

[11] = target: Peroxisome proliferator-activated receptor gamma (Homo sapiens) (UniProt P37231); assay: qHTS assay to identify small molecule agonists of the peroxisome proliferator-activated receptor gamma (PPARg) signaling pathway (AID 743094; active = well fitted activation curve with a large enough effect in the signal ratio in the repeat runs, not every such curve was filed as active; the % refers to the signal ratio)
Method in brief: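 Agonist activity was taken from a beta-lactamase reporter (FRET substrate, 1 h at room temperature) in HEK293H cells carrying a PPARg UAS-bla construct. Compounds in DMSO were incubated 17 h at 37C after a 5 h cell pre-incubation.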

[12] = qHTS assay to identify small molecule antagonists of the peroxisome proliferator-activated receptor gamma (PPARg) signaling pathway - cell viability counter screen (AID 743194); note: nearly all actives have a fitted effect of over 55% in size
Method in brief: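 PPARg-UAS-bla HEK293H cells were plated, rested 5 h at 37 C, then treated with compounds plus rosiglitazone (50 nM final) for 17 h at 37 C; viability was then read by CellTiter-Glo luminescence after 30 min at room temperature.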

[13] = qHTS assay for small molecule agonists of the antioxidant response element (ARE) signaling pathway (AID 743202; active = well fitted activation curve with a large enough effect in the signal ratio in the repeat runs, not every such curve was filed as active; the % refers to the signal ratio)
Method in brief: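 Steps: seed ARE-bla HepG2 cells (2,000/well); incubate 5 h at 37 C; add compounds by pin tool; incubate 16 h at 37 C; add FRET substrate; read fluorescence after 2 h at RT.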

[14] = qHTS assay for small molecule agonists of the antioxidant response element (ARE) signaling pathway - cell viability counter screen (AID 743203; calls by dose curve; note: nearly all actives have a fitted effect of over 55% in size)
Method in brief: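 Viability counter screen: CellTiter-Glo luminescence, read after 30 min at room temperature, in ARE-bla HepG2 wells. Compound exposure lasted 16 h at 37C/5% CO2, following a 5 h pre-incubation of the cells after plating.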

[15] = qHTS assay to identify small molecule antagonists of the estrogen receptor alpha (ER-alpha) signaling pathway using the BG1 cell line (AID 743080; calls by dose curve;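 note: BG1 cells stimulated with 17beta-estradiol alongside compound; series mostly up to about 70 µM; nearly all actives have a fitted effect of over 25% in size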)
Method in brief: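 BG1-Luc-4E2 cells (endogenous full-length ER-alpha, 4xERE luciferase) hormone-starved 5 days in charcoal-stripped FBS, plated 4,000/well for 24 h, then compound plus 17beta-estradiol for 21.5 h at 37 C; ONE-Glo luminescence read.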

[16] = qHTS assay for small molecule activators of the heat shock response signaling pathway - cell viability counter screen (AID 743209); note: nearly all actives have a fitted effect of over 50% in size
Method in brief: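 Cytotoxicity counter screen run in the same wells as the heat-shock bla reporter assay: HeLa HSE-bla cells, 5 h compound exposure at 37 C, viability read by CellTiter-Glo luminescence.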

[17] = qHTS assay for small molecule activators of the heat shock response signaling pathway (AID 743210; active = well fitted activation curve with a large enough effect in the signal ratio in the repeat runs, with a control signal flat, not every such curve was filed as active; the % refers to the signal ratio;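 note: HeLa cells with beta-lactamase reporter driven by heat shock elements; series mostly up to about 63 µM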)
Method in brief: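 Activation of heat shock element-controlled beta-lactamase expression is measured in HeLa cells by LiveBLAzer FRET fluorescence, with compound exposure lasting 5 h at 37 C and substrate loading 2.5 h at room temperature.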

[18] = qHTS assay to identify small molecule agonists of the peroxisome proliferator-activated receptor delta (PPARd) signaling pathway - cell viability counter screen (AID 743211); note: nearly all actives have a fitted effect of over 55% in size
Method in brief: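 Viability was measured as CellTiter-Glo luminescence (30 min, room temperature) in the same wells as the beta-lactamase readout. GeneBLAzer PPARd UAS-bla HEK293H cells received compound after 5 h plating and were incubated 17 h at 37 C.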

[19] = target: Peroxisome proliferator-activated receptor gamma (Homo sapiens) (UniProt P37231); assay: qHTS assay to identify small molecule antagonists of the peroxisome proliferator-activated receptor gamma (PPARg) signaling pathway (AID 743191; calls by dose curve; note: series mostly up to about 63 µM; nearly all actives have a fitted effect of over 30% in size)
Method in brief: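 GeneBLAzer PPARg UAS-bla HEK293H cells carrying a UAS-driven beta-lactamase reporter were plated at 3000 cells/well, preincubated 5 h at 37C, then given compound for 17 h at 37C; LiveBLAzer B/G FRET substrate was read after 1 h at room temperature.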
% is set by controls: 0 for no effect and ±100 for the full control effect.

Aromatase (Homo sapiens), sequence (P11511 whole entry, looked up): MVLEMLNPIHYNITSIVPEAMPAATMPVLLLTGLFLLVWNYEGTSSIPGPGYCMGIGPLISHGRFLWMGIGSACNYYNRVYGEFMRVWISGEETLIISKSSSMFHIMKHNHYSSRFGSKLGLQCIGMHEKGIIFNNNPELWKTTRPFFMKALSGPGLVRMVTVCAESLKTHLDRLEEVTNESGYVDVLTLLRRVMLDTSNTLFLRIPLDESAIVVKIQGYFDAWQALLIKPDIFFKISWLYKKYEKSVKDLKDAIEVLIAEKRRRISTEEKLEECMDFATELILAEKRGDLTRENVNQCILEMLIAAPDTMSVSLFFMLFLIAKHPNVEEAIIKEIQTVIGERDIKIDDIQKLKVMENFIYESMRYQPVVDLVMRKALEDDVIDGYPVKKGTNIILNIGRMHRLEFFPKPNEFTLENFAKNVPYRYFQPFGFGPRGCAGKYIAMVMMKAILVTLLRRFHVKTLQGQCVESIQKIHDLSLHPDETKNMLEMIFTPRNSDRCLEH
Aryl hydrocarbon receptor (Homo sapiens), sequence (P35869 whole entry, looked up): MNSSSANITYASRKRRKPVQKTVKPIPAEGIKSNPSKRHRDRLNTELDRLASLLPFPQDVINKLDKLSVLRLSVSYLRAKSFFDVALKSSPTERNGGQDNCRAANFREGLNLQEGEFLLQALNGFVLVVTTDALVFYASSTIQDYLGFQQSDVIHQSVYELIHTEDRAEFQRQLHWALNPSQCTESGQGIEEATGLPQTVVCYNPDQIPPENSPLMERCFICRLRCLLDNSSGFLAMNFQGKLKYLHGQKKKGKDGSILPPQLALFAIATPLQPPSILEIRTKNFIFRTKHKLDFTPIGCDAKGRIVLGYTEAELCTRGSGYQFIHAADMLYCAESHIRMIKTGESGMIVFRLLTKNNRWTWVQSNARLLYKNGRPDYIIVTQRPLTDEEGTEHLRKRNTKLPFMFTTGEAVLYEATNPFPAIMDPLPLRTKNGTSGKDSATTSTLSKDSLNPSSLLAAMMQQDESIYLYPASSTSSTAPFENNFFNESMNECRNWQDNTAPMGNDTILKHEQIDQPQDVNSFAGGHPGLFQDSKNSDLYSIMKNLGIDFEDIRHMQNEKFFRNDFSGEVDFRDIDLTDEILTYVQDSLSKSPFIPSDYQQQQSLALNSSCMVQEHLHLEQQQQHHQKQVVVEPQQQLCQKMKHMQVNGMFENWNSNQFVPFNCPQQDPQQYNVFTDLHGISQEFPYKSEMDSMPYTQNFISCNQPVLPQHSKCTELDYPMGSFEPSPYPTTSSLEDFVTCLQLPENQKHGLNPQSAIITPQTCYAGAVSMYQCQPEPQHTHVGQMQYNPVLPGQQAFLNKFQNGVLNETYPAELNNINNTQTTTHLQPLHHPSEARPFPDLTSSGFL
Estrogen receptor (Homo sapiens), sequence (P03372 whole entry, looked up): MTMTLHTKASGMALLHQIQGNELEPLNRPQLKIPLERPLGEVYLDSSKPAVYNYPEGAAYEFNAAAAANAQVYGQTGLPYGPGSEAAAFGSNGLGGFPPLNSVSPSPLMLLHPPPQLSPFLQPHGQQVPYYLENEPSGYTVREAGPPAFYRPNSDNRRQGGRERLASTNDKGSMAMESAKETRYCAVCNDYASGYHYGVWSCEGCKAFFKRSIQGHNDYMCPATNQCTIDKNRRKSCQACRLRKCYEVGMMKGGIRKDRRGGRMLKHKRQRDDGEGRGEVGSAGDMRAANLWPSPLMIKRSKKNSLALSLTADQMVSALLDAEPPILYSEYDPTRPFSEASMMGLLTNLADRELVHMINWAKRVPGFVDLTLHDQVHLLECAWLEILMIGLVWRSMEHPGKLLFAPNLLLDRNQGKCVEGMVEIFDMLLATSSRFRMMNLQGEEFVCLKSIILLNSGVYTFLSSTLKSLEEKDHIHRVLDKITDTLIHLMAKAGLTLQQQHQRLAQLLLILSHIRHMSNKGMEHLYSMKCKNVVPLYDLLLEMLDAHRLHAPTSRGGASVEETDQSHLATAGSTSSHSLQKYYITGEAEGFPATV
Peroxisome proliferator-activated receptor gamma (Homo sapiens), sequence (P37231 whole entry, looked up): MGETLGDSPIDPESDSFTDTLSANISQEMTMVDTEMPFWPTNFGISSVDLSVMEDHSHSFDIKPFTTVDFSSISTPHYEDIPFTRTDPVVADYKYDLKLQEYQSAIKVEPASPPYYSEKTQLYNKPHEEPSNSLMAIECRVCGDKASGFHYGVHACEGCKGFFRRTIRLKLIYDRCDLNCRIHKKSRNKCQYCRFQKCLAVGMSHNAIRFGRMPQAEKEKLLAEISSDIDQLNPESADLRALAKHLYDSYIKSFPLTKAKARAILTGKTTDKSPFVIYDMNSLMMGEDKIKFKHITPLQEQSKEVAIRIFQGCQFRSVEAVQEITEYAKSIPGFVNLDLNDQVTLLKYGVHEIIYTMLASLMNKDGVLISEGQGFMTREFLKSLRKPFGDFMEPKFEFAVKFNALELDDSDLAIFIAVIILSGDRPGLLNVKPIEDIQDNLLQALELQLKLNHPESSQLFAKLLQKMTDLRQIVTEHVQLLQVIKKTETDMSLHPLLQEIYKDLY

COc1cnc(NS(=O)(=O)c2ccc(N)cc2)nc1
inactive: Potency [1] | Potency [2] | outcome [3] | Potency [4] | Potency [5] | Potency [6] | outcome [7] | Potency (Aromatase (Homo sapiens)) | outcome [8] | Potency [9] | outcome [10] | outcome [11] | outcome [12] | Potency [13] | outcome [14]

CCCCCCCCCCCCCC(=O)OCC
inactive: Potency [1] | Potency [2] | outcome [3] | Potency [4] | Potency [5] | Potency [6] | Potency [15] | outcome [7] | Potency (Aromatase (Homo sapiens)) | outcome [8] | outcome [10] | outcome [12] | outcome [14] | Potency [16] | outcome [17] | outcome [18]

NNC(=O)CCCCC(=O)NN
inactive: Potency [1] | Potency [2] | outcome [3] | Potency [4] | Potency [5] | Potency [6] | Potency [15] | Potency (Aromatase (Homo sapiens)) | outcome [8] | outcome [19] | outcome [12] | Potency [13] | outcome [14] | Potency [16] | outcome [17] | outcome [18]

Clc1cc(Cl)c(Cl)c(Cl)c1Cl
inactive: Potency [1] | Potency [2] | outcome [3] | Potency [4] | Potency [5] | Potency [6] | outcome [7] | Potency (Aromatase (Homo sapiens)) | outcome [8] | Potency [9] | Potency [13] | outcome [14] | Potency [16] | outcome [18]

C[C@@H]1CC[C@@]2(OC1)O[C@H]1C[C@H]3[C@@H]4CC[C@H]5C[C@@H](O)CC[C@]5(C)[C@H]4CC(=O)[C@]3(C)[C@H]1[C@@H]2C
inactive: Potency [1] | Potency [2] | outcome [3] | Potency [4] | Potency [5] | Potency [6] | outcome [7] | Potency (Aromatase (Homo sapiens)) | outcome [8] | Potency [9] | outcome [10] | activity change, negative = cytotoxicity [12] 10.8% [at 5.95 µM] | activation [13] 5.01% [at 8.36 µM] | viability change, negative = cytotoxic [14] 3.19% [at 8.36 µM] | activity change, negative = cytotoxicity [16] 11.4% [at 5.95 µM] | activation [17] 0.0014% [at 5.95 µM] | activity change, negative = cytotoxicity [18] 5.8% [at 5.95 µM]

Cc1ccc(N)nc1
inactive: Potency [1] | Potency [2] | outcome [3] | Potency [4] | Potency [5] | Potency [6] | outcome [7] | Potency (Aromatase (Homo sapiens)) | outcome [8] | Potency [9] | outcome [10] | outcome [19] | outcome [12] | Potency [13] | outcome [14] | outcome [17] | outcome [18]

Cc1cc(O)c(Cl)cc1C
inactive: Potency [1] | Potency [2] | outcome [3] | Potency [4] | Potency [5] | Potency [6] | outcome [7] | Potency (Aromatase (Homo sapiens)) | outcome [8] | Potency [9] | outcome [10] | outcome [11] | outcome [19] | outcome [12] | Potency [13] | outcome [14] | Potency [16] | outcome [17] | outcome [18]

Cc1ccc(Br)cc1
inactive: Potency [1] | Potency [2] | outcome [3] | Potency [4] | Potency [5] | Potency [6] | Potency [15] | outcome [7] | Potency (Aromatase (Homo sapiens)) | outcome [8] | Potency [9] | outcome [19] | outcome [12] | Potency [13] | Potency [16] | outcome [17] | outcome [18]

CCO[Si](CC(C)C)(OCC)OCC
inactive: Potency [1] | Potency [2] | outcome [3] | Potency [4] | Potency [5] | Potency [6] | Potency [15] | outcome [7] | Potency (Aromatase (Homo sapiens)) | Potency [9] | outcome [10] | outcome [19] | outcome [14] | Potency [16] | outcome [17]

CCN(CC)CC
inactive: Potency [1] | Potency [2] | outcome [3] | Potency [4] | Potency [5] | Potency [6] | outcome [7] | Potency (Aromatase (Homo sapiens)) | outcome [8] | Potency [9] | outcome [10] | outcome [11] | outcome [12] | Potency [13] | outcome [14] | Potency [16] | outcome [17] | outcome [18]

O=Cc1ccc(C(=O)O)cc1
inactive: Potency [1] | Potency [2] | outcome [3] | Potency [4] | Potency [5] | Potency [6] | outcome [7] | Potency (Aromatase (Homo sapiens)) | outcome [8] | Potency [9] | outcome [10] | outcome [11] | outcome [19] | outcome [14] | Potency [16] | outcome [17] | outcome [18]

CC(CN1CC(=O)NC(=O)C1)N1CC(=O)NC(=O)C1 (stereo not given)
inactive: Potency [1] | Potency [2] | outcome [3] | Potency [4] | Potency [5] | Potency [6] | outcome [7] | Potency (Aromatase (Homo sapiens)) | Potency [9] | outcome [10] | outcome [11] | outcome [12] | outcome [14] | outcome [17] | outcome [18]

N[C@H]1C(O)O[C@H](CO)[C@@H](O)[C@@H]1O (stereo not given in full)
inactive: Potency [1] | Potency [2] | outcome [3] | Potency [4] | Potency [5] | outcome [7] | Potency (Aromatase (Homo sapiens)) | outcome [8] | Potency [9] | outcome [10] | outcome [11] | outcome [19] | outcome [12] | outcome [14] | outcome [17] | outcome [18]
active: Potency [6] 0.531 µM

CCCC(=O)CC
inactive: Potency [1] | Potency [2] | outcome [3] | Potency [4] | Potency [5] | outcome [7] | Potency (Aromatase (Homo sapiens)) | outcome [8] | Potency [9] | outcome [10] | outcome [11] | outcome [19] | Potency [13] | outcome [14] | Potency [16] | outcome [18]
active: Potency [6] 28.1 µM
